According to the supplement of paper PMC6555819:

Columns and labels:
Assay in all cases: PBM binding z-score (relative to random genomic background probes); higher = stronger binding; sequences stand for … in GC…GCGATTGACAGCGTAGAATGAAGG
[1] = system: RARb homodimer (NR concentration 270 nM)
Procedure, shortened: (§1)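 Each nuclear receptor dimer, without ligand, was incubated for 1 h on custom Agilent 4×180K protein-binding microarrays. Binding was detected with antibodies against each partner (one per run), and scanned fluorescence was regression-normalized. The binding z-scores are referenced to random human genomic background probes.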

[2] = system: RARg:RXRa (NR concentration 270 nM, RXRa partner concentration 90 nM)
Procedure, shortened: as §1

[3] = system: RARg homodimer (NR concentration 270 nM)
Procedure, shortened: as §1

[4] = system: RXRa DBDmut IVT, anti-RXR (DBD mutation: RXRa K156A/R161A, NR concentration 90 nM)
Procedure, shortened: as §1

[5] = system: RXRa homodimer (NR concentration 180 nM)
Procedure, shortened: as §1

[6] = system: THRa:RXRa (NR concentration 90 nM, RXRa partner concentration 90 nM)
Procedure, shortened: as §1

[7] = system: THRa homodimer (NR concentration 90 nM)
Procedure, shortened: as §1

[8] = system: VDR homodimer (NR concentration 270 nM)
Procedure, shortened: as §1

Sequence	PBM binding z-score [1]	PBM binding z-score [2]	PBM binding z-score [3]	PBM binding z-score [4]	PBM binding z-score [5]	PBM binding z-score [6]	PBM binding z-score [7]	PBM binding z-score [8]
CCTACTGGGCCATGAGGTCATTGATATCAACGTT	3.32	3.54	2.78	1.42	3.58	3.97	4.36	4.75
AATACATGGTCATCGTAGGCCAGAGTACGCACAG	0.899	0.696	1.26	-0.177	0.994	1.25	-0.339	0.322
CGTCCACGGTCAATGCTAGGTCAGTGAAAGCATT	3.02	3.59	3.1	0.356	0.354	2.12	0.347	-0.19
CCAGTCAGGTGAGAAGGTAACTCAGCCTCGATTA	0.469	0.276	0.321	-0.0426	0.153	1.11	0.512	-0.271
GCTTGTAGATCAAGGCTAAGAAAGACTAAGCTAA	-0.854	-0.533	-0.429	-0.427	-0.497	-0.5	-1.37	-0.708
CCTAGCAGGCCAATCTGGGTCACTCGAGGCTTGA	2.3	1.11	1.12	-0.0882	0.738	3.7	0.253	0.136
ATATGTAGGTTATCGGGCCATTCAGTTTGCGCAT	1.07	0.874	0.93	0.832	0.911	1.24	0.971	1.34
TGAATGAGGTTATAAGATCAGAGAACGTTGCAAA	-0.136	1.39	0.985	0.35	1.74	1.55	-0.514	0.234
ATAACGAGGGCAATGAGTTGATAGCACGGGTGGC	0.877	1.46	1.73	1.84	1.07	0.969	-0.389	3.01
TGAATGAGTTTAAAGATCAGGGAACGTGGCGTCG	-0.301	0.427	0.222	3.12	0.84	-0.0905	-0.483	2.88
CGTCCAAGGTGATAGGAGGTCAGTGAAGACAGAT	3.59	2.56	2.86	0.227	1.88	4.34	1.51	0.846
TCTATTGGTTGATTAGGGCAACCGAAACAGCGGA	0.698	0.341	0.499	0.712	0.317	0.871	0.352	0.054
ACTCGGAGGACAACGGTCAGAGCTACGCCAGTGA	1.51	1.06	2.14	0.0365	-0.0292	0.773	-0.132	-0.272
CGTCCAAAGTCAGAGAGGTCAGTGAATGCCGAGT	4.21	2.98	3.26	1.16	2.65	2.72	0.954	2.12
CCTAGTTGGTCAGGAGTTCACACACCGGATATGA	3.04	3.12	2.47	2.09	2.32	1.5	1.07	4.81
TCTGCGAGGTCAGTTGGTCAGCTAACGAGCTGCC	3.86	5	5.42	2.8	3.76	3.22	1.39	2.02
CCTACTGGGCCATCCGGTCATTGATATCAACGTT	1.9	0.787	1.34	-0.598	0.106	0.75	0.677	0.0499
TCTCGCAGGACACGAAAGGTCAGAGCTCGACATC	4.29	4.42	4.47	1.05	4.07	3.42	0.878	0.759
CCTGCTAGGTCAATGGTCAGTTAAAGCAGCTCGC	3.24	3.72	4.65	1.99	2.11	2.38	0.961	0.506
TTACCAAGGTGAAAGGTCGTGGATGCACGCCTTG	2.98	5.09	2.53	0.256	6.85	3.45	0.939	0.435
CCAAACAGGTGAGAAGGTAACTCAGCCTCGATTA	0.453	0.434	0.256	-0.0242	0.335	0.199	0.0192	-0.08
AGTCAAAGTTCAGGACCAGGTAACGTAAAGCACG	3	4.41	4.51	2.84	2.91	3.14	0.673	1.72
ACATGTAGGTTAAGGGTCATTCAGGTTGGTTCGC	3.49	4.68	3.24	2.73	5.95	3.42	2.01	4.91
CGTCCAAGGTCATAGGAGGTGAGTGAAGACAGAT	4.33	5.74	5.64	3.53	5.36	5.3	2.93	2.82
TCTCGAAGGACACGAAGGTCAGAGCTTTCCAGAG	3.75	2.99	3.73	0.817	1.94	2.03	0.331	0.435
GCATATAGGTAATAAAAGGTGAAAGTCCGATTGT	1.63	0.972	0.621	0.496	1.53	2.61	-0.141	0.166
CAAACTAGGTAACAGAGGTCAAAGTCCGTGCGTA	4.45	5.28	4.28	2.34	6.18	4.1	1.95	4.49
AGAATGAGGTTATAGGTAGATCAGGGAAGAAAGT	1.39	1.63	1.08	1.35	2.15	2.45	1.42	1.24
TAGCCTAGGTGATTCAGGGGCCAGTATAGAAAGC	0.919	0.914	0.0636	-0.561	-0.089	0.651	-0.0483	-0.15
